We go through seven compounds from PubChem BioAssay (NCI).

Test systems include HCT-15 colon; HT29 colon; SNB-75 CNS; SNB-19 CNS; U251 CNS; PC-3 prostate; SK-MEL-5 melanoma; UACC-62 melanoma; LOX IMVI melanoma; SK-MEL-28 melanoma; SK-MEL-2 melanoma; EKVX NSCLC; SN12C renal; UO-31 renal; TK-10 renal; ACHN renal; CAKI-1 renal; A498 renal; CCRF-CEM leukemia; MOLT-4 leukemia.
What all share (assay): NCI-60 one-dose screen, 48 h (100 = growth as untreated, 0 = no growth, -100 = all killed)
Common to all, as to settings: 10 µM unless noted

Molecules are shown by their SMILES. This is part of a sample that, as a whole, favours compounds with a hit. Of some 83,000 tested, about 20% had one in any assay.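 How to read the values: 0–100, growth inhibition (40 = 60% inhibited); 0, no net growth; -100 to 0, cell death (-40 = 40% of starting cells died; -100 = all dead).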 A number with no mark means an inactive call. The source made the active and inactive calls. How the source made its calls: active means growth percent below 10; inactive means the rest.

In the case of `c1ccc2c(c1)Nc1ccncc1S2`, the growth in the assay on HCT-15 colon is 99.7%; in the assay on HT29 colon it was 90.5%; with SNB-75 CNS it was 86.3%; in the assay on SNB-19 CNS, 107%; in the assay with U251 CNS, 102%; in the assay with PC-3 prostate, 91.2%. For the same compound, the growth was 93.3% in the assay with SK-MEL-5 melanoma; 96.8% in the assay on UACC-62 melanoma; 85.8% in the assay on LOX IMVI melanoma; 128% in the assay with SK-MEL-28 melanoma; 119% in the assay on SK-MEL-2 melanoma; 73.1% in the assay on EKVX NSCLC. Moreover, the growth is 97.6% with SN12C renal; 78.5% in the assay on UO-31 renal; 109% in the assay on TK-10 renal; 94.2% in the assay on ACHN renal; 61.2% with CAKI-1 renal; 80.7% in the assay with A498 renal. For the same compound, the values for the growth in the assay on CCRF-CEM leukemia and with MOLT-4 leukemia were 117% and 142%, respectively.

For the compound `CCOC(=O)c1cn2ncnc(Oc3ccc(NC(=O)NCCN4CCN(C)CC4)c(Cl)c3)c2c1C`, the growth in the assay with HCT-15 colon is 39.6%; in the assay with HT29 colon, 19.7%; in the assay with SNB-75 CNS, 86.3%; with SNB-19 CNS it was 87.7%; with U251 CNS, 63.3%; with PC-3 prostate, 50.5%. Also, the growth in the assay with SK-MEL-5 melanoma was 47.6%; in the assay on UACC-62 melanoma it was 34%; with LOX IMVI melanoma, 66.2%; in the assay on SK-MEL-28 melanoma, 13.3%; in the assay on SK-MEL-2 melanoma, 91.9%; in the assay with EKVX NSCLC, 66.3%. For the same compound, the growth is 65% in the assay on SN12C renal; 61.7% in the assay with UO-31 renal; 97.5% in the assay with TK-10 renal; 80% with ACHN renal; 76.3% in the assay with CAKI-1 renal; 77.9% with A498 renal. For the same compound, the growth is 44.3% in the assay on CCRF-CEM leukemia and 57.2% in the assay with MOLT-4 leukemia.

Regarding `O=C(COc1ccc(/C=C2\Cc3ccc(Cl)cc3C2=O)cc1)Nc1nc2ccccc2s1`, the growth in the assay on HCT-15 colon is 106%; in the assay with HT29 colon, 116%; in the assay with SNB-75 CNS it was 88%; with SNB-19 CNS, 98%; in the assay on U251 CNS, 97.8%; in the assay on PC-3 prostate, 92%. Further, the growth in the assay with SK-MEL-5 melanoma is 105%; with UACC-62 melanoma, 98.2%; in the assay on LOX IMVI melanoma, 72.8%; with SK-MEL-28 melanoma it was 108%; with SK-MEL-2 melanoma it was 122%; in the assay with EKVX NSCLC it was 117%. Further, the growth in the assay with SN12C renal was 102%; in the assay on UO-31 renal, 69.1%; in the assay with TK-10 renal it was 151%; in the assay with ACHN renal, 94.2%; with CAKI-1 renal, 92.3%; in the assay on A498 renal, 130%. For the same compound, the growth is 73.5% in the assay on CCRF-CEM leukemia and 69.8% in the assay with MOLT-4 leukemia.

Turning to `CCCCC1CCCC12NC(=O)NC2=O` (stereo not given), the growth with HCT-15 colon was 103%; in the assay with HT29 colon, 110%; in the assay on SNB-75 CNS, 107%; with SNB-19 CNS, 104%; in the assay with U251 CNS it was 99.5%; in the assay with PC-3 prostate it was 95%. Further, the growth with SK-MEL-5 melanoma was 117%; with UACC-62 melanoma, 93.8%; in the assay with LOX IMVI melanoma it was 88.9%; in the assay with SK-MEL-28 melanoma, 113%; in the assay on SK-MEL-2 melanoma, 100%; in the assay with EKVX NSCLC, 107%. For the same compound, the growth in the assay with SN12C renal was 96%; in the assay on UO-31 renal, 85.1%; in the assay on TK-10 renal it was 92.7%; in the assay on ACHN renal, 99.4%; in the assay with CAKI-1 renal it was 107%; with A498 renal it was 98.3%. The growth with CCRF-CEM leukemia was 101%; with MOLT-4 leukemia it was 122%.

`Cc1nc(NC(=O)COc2ccc(/C=C3\Cc4ccc(Cl)cc4C3=O)cc2)sc1C`: the growth is 104% in the assay with HCT-15 colon; 114% with HT29 colon; 108% in the assay with SNB-75 CNS; 106% with SNB-19 CNS; 99.4% in the assay on U251 CNS; 91.9% with PC-3 prostate. Also, the growth was 111% in the assay on SK-MEL-5 melanoma; 98.8% with UACC-62 melanoma; 72.7% in the assay on LOX IMVI melanoma; 132% in the assay with SK-MEL-28 melanoma; 97.4% with SK-MEL-2 melanoma; 103% in the assay on EKVX NSCLC. In addition, the growth in the assay with SN12C renal is 103%; in the assay with UO-31 renal, -88.5% (active); in the assay on TK-10 renal, 310%; in the assay with ACHN renal it was 93.7%; with CAKI-1 renal, 86.1%; with A498 renal, 139%. Moreover, the growth in the assay with CCRF-CEM leukemia was 100%; with MOLT-4 leukemia, 83.1%.

For the compound `COc1cc(Nc2nc(NCCN)nc3cc[nH]c(=O)c23)cc(OC)c1`, the growth is 102% in the assay on HCT-15 colon; 73.6% with HT29 colon; 90.3% with SNB-75 CNS; 102% in the assay on SNB-19 CNS; 85.8% in the assay on U251 CNS; 113% in the assay with PC-3 prostate. Besides, the growth was 81.6% in the assay on SK-MEL-5 melanoma; 57.2% in the assay with UACC-62 melanoma; 51.8% in the assay on LOX IMVI melanoma; 102% in the assay with SK-MEL-28 melanoma; 30.8% in the assay on SK-MEL-2 melanoma; 87.5% with EKVX NSCLC. In addition, the growth is 70.3% in the assay with SN12C renal; 112% with UO-31 renal; 95.3% in the assay on TK-10 renal; 99% in the assay with ACHN renal; 94.1% with CAKI-1 renal; 111% in the assay on A498 renal. For the same compound, the growth in the assay with CCRF-CEM leukemia was 68.6%; in the assay with MOLT-4 leukemia, 74.4%.

As to `NCCCNc1nc2ccccc2c2c(=O)c3cccc(F)c3sc12`, the growth was 9.25% (active) with HCT-15 colon; -14.1% (active) in the assay on HT29 colon; 42.7% in the assay on SNB-75 CNS; 44% in the assay with SNB-19 CNS; 28.5% in the assay on U251 CNS; 48.5% in the assay on PC-3 prostate. Moreover, the growth is 72.9% in the assay on SK-MEL-5 melanoma; 75.9% in the assay on UACC-62 melanoma; -96.8% (active) in the assay with LOX IMVI melanoma; 85.1% in the assay with SK-MEL-28 melanoma; 94.6% in the assay with SK-MEL-2 melanoma; 60.4% in the assay on EKVX NSCLC. Moreover, the growth with SN12C renal is 43.4%; in the assay on UO-31 renal, 16.4%; with TK-10 renal, 54.2%; with ACHN renal, 8.21% (active); with CAKI-1 renal, 1.7% (active); in the assay with A498 renal, 29.4%. Also, the results for the growth with CCRF-CEM leukemia and in the assay with MOLT-4 leukemia were 9.26% (active) and -14.7% (active), respectively.
